The text below walks through data of ChEMBL document CHEMBL1961873, “Compounds: GSK PKIS; Assays: Nanosyn kinase panel” (2012).

The term inhibition denotes the change of the read-out against control, counted positive when it falls.

Sequence of Serine/threonine-protein kinase Nek7 (Homo sapiens) (Q8TDX7 whole entry, looked up): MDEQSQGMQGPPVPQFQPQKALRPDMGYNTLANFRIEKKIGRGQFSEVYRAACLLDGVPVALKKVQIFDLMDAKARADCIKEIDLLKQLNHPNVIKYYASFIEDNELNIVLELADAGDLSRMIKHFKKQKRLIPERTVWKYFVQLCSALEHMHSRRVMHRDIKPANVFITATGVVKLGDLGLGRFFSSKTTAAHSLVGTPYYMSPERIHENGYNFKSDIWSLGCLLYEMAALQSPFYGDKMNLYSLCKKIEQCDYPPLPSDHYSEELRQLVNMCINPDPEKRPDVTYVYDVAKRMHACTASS
Sequence of Serine/threonine-protein kinase Nek6 (Homo sapiens) (Q9HC98 whole entry): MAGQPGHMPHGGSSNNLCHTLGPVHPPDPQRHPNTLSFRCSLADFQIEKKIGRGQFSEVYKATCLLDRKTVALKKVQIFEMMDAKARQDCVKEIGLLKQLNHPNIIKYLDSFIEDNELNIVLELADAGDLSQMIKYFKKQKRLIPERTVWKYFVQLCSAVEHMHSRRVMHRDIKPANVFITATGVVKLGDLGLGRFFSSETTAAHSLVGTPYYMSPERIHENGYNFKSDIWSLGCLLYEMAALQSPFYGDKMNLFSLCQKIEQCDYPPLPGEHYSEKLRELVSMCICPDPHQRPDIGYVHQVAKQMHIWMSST

One assay concerns the target Serine/threonine-protein kinase Nek6 (Homo sapiens) (UniProt Q9HC98). The conditions noted are these: at 1 µM.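 Further: values are mean inhibition of NEK6 from the GSK PKIS screen.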
Take `Fc1ccc(-c2c(-c3ccncc3)nc3n2CCS3)cc1`: the inhibition was determined as 0.48%.
For `C/C(Nc1ccc(S(N)(=O)=O)cc1)=C1/C(=O)Nc2ccccc21`, the inhibition is -0.83%.
As to `C[C@@H](Oc1cc(-n2cnc3ccc(OC4CCN(C)CC4)cc32)sc1C(N)=O)c1ccccc1Cl`, the inhibition came out at 2.21%.
Still for that read-out and setting: the result for `CCS(=O)(=O)c1ccc(OC)c(Nc2ncc(-c3ccccc3Cl)o2)c1` reads -2.46%; that for `COc1cc(N2CCN(C(C)C)CC2)ccc1Nc1nc(Nc2ccc(F)cc2C(=O)NC[C@@H](O)CO)c2cc[nH]c2n1`, 3.84%; that for `Cc1nnc(-c2ccc(C)c(-c3ccc(C(=O)NCc4ccc(Cl)cc4)cc3)c2)o1`, 5.29%.
Still for that read-out and setting: the result for `COc1ccc2ncn(-c3cc(O[C@H](C)c4ccccc4Cl)c(C(N)=O)s3)c2c1` reads 0.34%.
Still for that read-out and setting: the figure for `COc1cc(Nc2ncc3c(C)nc(-c4cccc(Oc5ccccc5)c4)n3n2)cc(OC)c1OC` is -0.99%; for `CN(C)CCCNc1nccc(-c2c(-c3ccc(F)cc3)nn3cc(C(F)(F)F)ccc23)n1` it is -1.46%.
With `CS(=O)(=O)CCNCc1ccc(-c2ccc3ncnc(Nc4ccc(OCc5ccccc5)c(Br)c4)c3c2)o1`, the inhibition was found to be 3.89%.
The same measure, in the same setting: the result for `COc1cc2ncn(-c3cc(OCCc4ccccc4)c(C(N)=O)s3)c2cc1OC` reads 1.69%; that for `O=C(NCC1CC1)c1ccc(-c2cccc(C(=O)NC3CC3)c2)cc1`, 1.92%; that for `CN1CCN(CCCNc2nc3ccc(Oc4ccc(NC(=O)Nc5cc(C(F)(F)F)ccc5F)cc4)cc3[nH]2)CC1`, -2.03%.
The same measure, in the same setting: the figure for `CN(C)c1ccc2c(c1)/C(=C/Nc1ccc(S(N)(=O)=O)cc1)C(=O)N2` is 2.13%.
Same read-out and setting: the result for `Clc1ccc(CNc2nccc(-c3cnn4ncccc34)n2)cc1` reads -1.91%.
As to `COc1cccc(-n2cnc3c(N/N=C/c4ccncc4)ncnc32)c1`, the inhibition turned out to be 2.69%.
As to `COc1ccc2cc(-c3c(-c4ccncc4)nc(-c4ccc([S+](C)[O-])cc4C)n3C)ccc2c1` (stereo unspecified), the inhibition came out at 1.1%.
As for `c1ccc(-c2n[nH]cc2-c2ccnc(-c3ccc(OCCN4CCOCC4)cc3)c2)nc1`, the inhibition was -2.27%.
The same measure, in the same setting: the result for `COc1cc2ncn(-c3cc(OCc4cccs4)c(C(N)=O)s3)c2cc1OC` reads 6.02%.
On the same count and under the same terms, the result for `CNC(=O)c1cncc(/C=C/c2c(C)cccc2C)c1` reads 0.01%; that for `COc1cc(C)c(N(C)C(=O)CN(C)C)cc1Nc1nc(Nc2cccc(F)c2C(N)=O)c2cc[nH]c2n1`, -1.46%; that for `C#Cc1cccc(Nc2ncnc3ccc(OCCCCNCCS(C)(=O)=O)cc23)c1`, 3.84%.
In the case of `COC(=O)Nc1nc2ccc(Sc3ccc(NC(=O)Nc4cc(C(F)(F)F)ccc4F)cc3)cc2[nH]1`, the inhibition is -0.98%.
On the same count and under the same terms, the figure for `CCc1nccc2c1nc(-c1nonc1N)n2CC` is 0.82%; for `COc1cc(Nc2ncc3c(C)nc(-c4cccc(C(F)(F)F)c4)n3n2)cc(OC)c1OC` it is 9.1%.
The same measure, in the same setting: the result for `O=C1Nc2ccc(I)cc2C1=Cc1cc(Br)c(O)c(Br)c1` reads 3.89%; that for `COc1cc2ncn(-c3cc(OCc4ccccc4C(F)(F)F)c(C(C)=O)s3)c2cc1OC`, 3.34%.
Still for that read-out and setting: the figure for `O=C(Nc1ccc(Oc2ccc3[nH]c(NC(=O)c4ccccc4)nc3c2)cc1)Nc1cc(C(F)(F)F)ccc1F` is 1.7%.
As for `c1ccc(Oc2ccc(Nc3ncc(-c4ccccc4)o3)cc2)cc1`, the inhibition is 0.96%.
Same read-out and setting: the figure for `Fc1ccc(-c2ncn(CCCN3CCOCC3)c2-c2ccncc2)cc1` is -0.51%.
The same measure, in the same setting: the figure for `CCS(=O)(=O)c1ccc(OC)c(Nc2ncc(-c3cccc(-c4ccccc4F)c3)o2)c1` is -2.09%; for `Fc1ccc(-c2nc3n(c2-c2ccncc2)CCS3)cc1` it is 0.72%; for `C[C@@H](Oc1cc(-n2cnc3ccc(OCC4CCN(C)CC4)cc32)sc1C(N)=O)c1ccccc1Cl` it is 0.47%.
On the same count and under the same terms, the result for `FC(F)(F)c1cccc(Nc2nccc(-c3cnn4nc(-c5ccccc5)ccc34)n2)c1` reads -0.37%.

Another assay has as its target Serine/threonine-protein kinase Nek7 (Homo sapiens) (UniProt Q8TDX7). The following applies: at 0.1 µM.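 Further: figures are averaged percent inhibition of NEK7 kinase.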
For the compound `Fc1ccc(-c2c(-c3ccncc3)nc3n2CCS3)cc1`, the inhibition worked out at 3.63%.
For the compound `C[C@@H](Oc1cc(-n2cnc3ccc(OC4CCN(C)CC4)cc32)sc1C(N)=O)c1ccccc1Cl`, the inhibition was determined as 3.24%.
On the same count and under the same terms, the result for `CCS(=O)(=O)c1ccc(OC)c(Nc2ncc(-c3ccccc3Cl)o2)c1` reads -0.08%; that for `COc1cc(N2CCN(C(C)C)CC2)ccc1Nc1nc(Nc2ccc(F)cc2C(=O)NC[C@@H](O)CO)c2cc[nH]c2n1`, 5.49%; that for `Cc1nnc(-c2ccc(C)c(-c3ccc(C(=O)NCc4ccc(Cl)cc4)cc3)c2)o1`, 5.57%.
Consider `COc1ccc2ncn(-c3cc(O[C@H](C)c4ccccc4Cl)c(C(N)=O)s3)c2c1`, for which the inhibition is 3.12%.
Still for that read-out and setting: the result for `COc1cc(Nc2ncc3c(C)nc(-c4cccc(Oc5ccccc5)c4)n3n2)cc(OC)c1OC` reads 4.1%; that for `CN(C)CCCNc1nccc(-c2c(-c3ccc(F)cc3)nn3cc(C(F)(F)F)ccc23)n1`, 2.85%.
Still for that read-out and setting: the figure for `CS(=O)(=O)CCNCc1ccc(-c2ccc3ncnc(Nc4ccc(OCc5ccccc5)c(Br)c4)c3c2)o1` is 3.08%; for `COc1cc2ncn(-c3cc(OCCc4ccccc4)c(C(N)=O)s3)c2cc1OC` it is 3.01%; for `O=C(NCC1CC1)c1ccc(-c2cccc(C(=O)NC3CC3)c2)cc1` it is 3.35%.
On the same count and under the same terms, the figure for `CN1CCN(CCCNc2nc3ccc(Oc4ccc(NC(=O)Nc5cc(C(F)(F)F)ccc5F)cc4)cc3[nH]2)CC1` is 3.61%.
For `CN(C)c1ccc2c(c1)/C(=C/Nc1ccc(S(N)(=O)=O)cc1)C(=O)N2`, the inhibition amounted to 5.09%.
Same read-out and setting: the figure for `Clc1ccc(CNc2nccc(-c3cnn4ncccc34)n2)cc1` is -2.2%; for `COc1cccc(-n2cnc3c(N/N=C/c4ccncc4)ncnc32)c1` it is -0.81%.
Same read-out and setting: the result for `COc1ccc2cc(-c3c(-c4ccncc4)nc(-c4ccc([S+](C)[O-])cc4C)n3C)ccc2c1` (stereo unspecified) reads 2.37%; that for `c1ccc(-c2n[nH]cc2-c2ccnc(-c3ccc(OCCN4CCOCC4)cc3)c2)nc1`, -5.33%; that for `COc1cc2ncn(-c3cc(OCc4cccs4)c(C(N)=O)s3)c2cc1OC`, 1.64%.
Still for that read-out and setting: the result for `CNC(=O)c1cncc(/C=C/c2c(C)cccc2C)c1` reads -1.37%; that for `COc1cc(C)c(N(C)C(=O)CN(C)C)cc1Nc1nc(Nc2cccc(F)c2C(N)=O)c2cc[nH]c2n1`, 3.13%.
As for `C#Cc1cccc(Nc2ncnc3ccc(OCCCCNCCS(C)(=O)=O)cc23)c1`, the inhibition was 4.76%.
Still for that read-out and setting: the figure for `COC(=O)Nc1nc2ccc(Sc3ccc(NC(=O)Nc4cc(C(F)(F)F)ccc4F)cc3)cc2[nH]1` is -0.35%.
Still for that read-out and setting: the figure for `CCc1nccc2c1nc(-c1nonc1N)n2CC` is 2.57%; for `COc1cc(Nc2ncc3c(C)nc(-c4cccc(C(F)(F)F)c4)n3n2)cc(OC)c1OC` it is 5.91%; for `O=C1Nc2ccc(I)cc2C1=Cc1cc(Br)c(O)c(Br)c1` it is 4.66%.
On to `COc1cc2ncn(-c3cc(OCc4ccccc4C(F)(F)F)c(C(C)=O)s3)c2cc1OC`, for which the inhibition was 1.7%.
Same read-out and setting: the figure for `O=C(Nc1ccc(Oc2ccc3[nH]c(NC(=O)c4ccccc4)nc3c2)cc1)Nc1cc(C(F)(F)F)ccc1F` is 4.29%; for `Fc1ccc(-c2ncn(CCCN3CCOCC3)c2-c2ccncc2)cc1` it is 2.31%; for `CCS(=O)(=O)c1ccc(OC)c(Nc2ncc(-c3cccc(-c4ccccc4F)c3)o2)c1` it is 1.63%.
The same measure, in the same setting: the figure for `Fc1ccc(-c2nc3n(c2-c2ccncc2)CCS3)cc1` is 5.52%; for `C[C@@H](Oc1cc(-n2cnc3ccc(OCC4CCN(C)CC4)cc32)sc1C(N)=O)c1ccccc1Cl` it is 4.32%.
On to `FC(F)(F)c1cccc(Nc2nccc(-c3cnn4nc(-c5ccccc5)ccc34)n2)c1`, for which the inhibition is 2.4%.
